Data published in PubChem BioAssay AID651898 (Broad Institute, 2012).
The other results are listed elsewhere or left out. Activity calls are given as the source filed them. The rule behind the calls is not given here.

Test: HepG2 hepatoma cell viability loss – plate reader, cherry-pick, two tests, cytotoxicity control, dose response (AID 651898)
Conditions: max activity: at 12 µM, test 1 unless noted; series mostly up to 26 µM; activity change, negative = cytotoxicity: at the top concentration

Row | Structure (SMILES) | max activity | activity change, negative = cytotoxicity
1 | Cc1nc2nc(SCC(=O)NCc3ccco3)nn2c(C)c1Cc1ccccc1 | 6.48% [at 0.195 µM, test 1] (inactive) | 
2 | CS(=O)(=O)N1[C@H](C(=O)NCc2ccncc2)[C@@H](CO)[C@@H]2Cn3c(ccc(C4=CCCCC4)c3=O)[C@@H]21 | -13.1% [measured here: replicate test 2 max activity, at 3 µM, test 2] | -12.1% (inactive)
3 | Cc1nc(=O)c(-c2ccccc2)c(C)n1-c1ccc(Br)cc1 | 19% (inactive) | 
4 | COc1cc(-c2n[nH]c(=S)n2Cc2ccccc2)cc(OC)c1OC | -15.9% (inactive) | 
5 | COCCNC(=O)C[C@H]1CC[C@@H]2[C@H](COc3ccc(NC(=O)Nc4cccc(F)c4)cc3C(=O)N2C)O1 | 9.85% [measured here: replicate test 2 max activity, at 3 µM, test 2] | 9.7% [at 23.5 µM] (inactive)
6 | O=C(CSc1n[nH]c(-c2cccnc2)n1)Nc1ccnc2ccccc12 | 8.04% (inactive) | 
7 | C=C(C)CSc1nc(N)c2c3c(sc2n1)CCC3 | -7.76% [at 1.6 µM, test 1] (inactive) | 
8 | Cn1c(=O)c2c(nc(OCc3cccnc3)n2Cc2ccccc2)n(C)c1=O | -11.3% [at 26 µM, test 1] (inactive) | 
9 | C=CCn1c(SCc2c(C(=O)OC)sc(N)c2C(=O)OC)nnc1-c1ccc(Cl)cc1 | -11.6% [at 1.6 µM, test 1] (inactive) | 
10 | Cc1ccc(Cc2c(C)nc3nc(SCC(=O)NCCN4CCOCC4)nn3c2C)cc1 | -6.95% [at 0.38 µM, test 1] (inactive) | 
